Screens deposited in PubChem by Sanford-Burnham Center for Chemical Genomics.
Rows were chosen to be rich in hits. Some 2.6% of all compounds tested hit in one or more screens of this group.
MLLE-PAM2 inh: blocks PAM2 peptide binding to the PABP1 MLLE domain | AID 588489 | P11940 | GST-MLLE / FITC-PAM2 fluorescence polarization | inhibition, % at 20 µM | hit rate 0.36% among 360,000; in the data active means inhibition above about 35%, passing the limit was not always enough;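 further: plate controls were DMSO wells with GST-MLLE for no effect and wells lacking GST-MLLE protein for full effect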
APOBEC3G inh: APOBEC3G (human) deaminase inhibition. recombinant A3G, ssDNA deamination FAM/TAMRA fluorescence. inhibition, % at 20 µM. hit rate 0.28% among 330,000. AID 493012;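 active means inhibition of at least 40% at 20 µM, with no more than 30% in the related APOBEC3A deaminase screen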;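 further: plate controls were DMSO wells with A3G for no effect and wells lacking A3G enzyme for full effect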
PABP polyA inh: PABP-poly(A) binding inhibition; hit rate 1% among 290,000; P11940; calls only at 35 µM; PABP-poly(A) RNA binding, fluorescence polarization;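 further: calls also rest on retests at 20 µM and on dose response follow-up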
eIF4H FP inh: inhibitors of RNA binding by human eIF4H | eIF4H fluorescence polarization binding assay | inhibition, % at 35 µM | hit rate 0.94% among 290,000;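 further: calls also rest on retests at 20 µM and on dose response follow-up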
APOBEC3A inh: inhibitors of human APOBEC3A DNA deaminase; hit rate 0.41% among 330,000; inhibition, % at 20 µM; P31941; AID 493011; recombinant A3A, FAM/TAMRA ssDNA deamination fluorescence;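 active means at least 40% inhibition at 20 µM here, with at most 30% in a related deaminase screen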;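 further: plate controls were A3A with DMSO for no effect and wells lacking A3A enzyme for full effect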
PHOSPHO1 block: inhibitors of human PHOSPHO1 phosphatase; inhibition, % at 13.3 µM; recombinant PHOSPHO1, absorbance phosphatase assay; hit rate 1.1% among 290,000; Q8TCT1; in the data active means inhibition above about 60%
Target sequence (Q8TCT1 whole entry, looked up): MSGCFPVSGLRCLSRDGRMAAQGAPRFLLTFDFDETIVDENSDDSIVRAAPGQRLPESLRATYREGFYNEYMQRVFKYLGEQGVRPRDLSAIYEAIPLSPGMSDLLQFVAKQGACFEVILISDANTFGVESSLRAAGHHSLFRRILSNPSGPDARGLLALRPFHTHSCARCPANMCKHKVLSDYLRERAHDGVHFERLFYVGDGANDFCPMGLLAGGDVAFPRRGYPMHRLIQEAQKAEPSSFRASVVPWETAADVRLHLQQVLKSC
APOBEC3A confirm: confirmation of human APOBEC3A DNA deaminase inhibitors; shares compounds with APOBEC3A inh; recombinant A3A, ssDNA deaminase UDG fluorescence assay; inhibition, % at 20 µM; hit rate 63% among 1,400; AID 493151;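 active means inhibition reaching a set limit, 80% of the first screen's cutoff, at 20 µM in any replicate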;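 further: plate controls were DMSO wells with A3A for no effect and wells lacking A3A enzyme for full effect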
UDG ctr A3A: UDG inhibition in APOBEC3A counter-screen | 1,000 tested, under 10 active | inhibition, % at 20 µM | AID 504714 | UDG counterscreen, FAM/TAMRA uracil oligo fluorescence | shares compounds with APOBEC3A inh
* marks the source's active call; other numbers are inactive results; i = inactive; ? = inconclusive; nt = no result shown; + = active, no number. Unless noted, how the calls were made is not given here.

SMILES	MLLE-PAM2 inh	APOBEC3G inh	PABP polyA inh	eIF4H FP inh	APOBEC3A inh	PHOSPHO1 block	APOBEC3A confirm	UDG ctr A3A
CCc1n(CC(O)COCc2ccccc2)c2ccccc2[n+]1C (centres undefined)	-124	16	i	6	58*	-62	79*	-2
CCn1cc(C(=O)NCCN(C)C)c(=O)c2cc(F)c(N3CCN(C)CC3)cc21	2	nt	i	3	nt	nt	nt	nt
N#C/C(=C\c1cn(-c2ccccc2)nc1-c1cccnc1)c1nnc2n1CCCCC2	4	-3	i	-3	43*	14	-1	-2
CCn1c(-c2csc(-c3ccccc3)n2)n[nH]c1=S	-24	27	i	-7	-3	60	nt	nt
O=C(Nc1ccc(Br)cc1)c1cccc(-n2cnnn2)c1	-18	-2	i	3	51*	4	-5	2
Cc1ccc2c(c1)S/C(=C\c1cccc[n+]1C)N2CCO	-144	26	+	-6	58*	nt	89*	4
COC(=O)c1sccc1NC(=S)Nc1ccccc1	20	1	i	-6	1	12	nt	nt
CCOc1c(C=C(C#N)C#N)c2ccccc2n1CC	-34	-1	i	-4	42*	1	-7	-4
Cc1c2ccccc2cc(Cc2ccccc2)[n+]1C	-98	8	i	-9	43*	14	60*	-3
CCN(CC)S(=O)(=O)c1cccc(C(=O)Nc2ccc(S(=O)(=O)NC3=NCCCCC3)cc2)c1	-81	3	nt	nt	55*	nt	7	nt
Cn1ccnc1SCC(=O)Nc1cc(S(=O)(=O)N2CCOCC2)ccc1Cl	-1	-3	i	6	0	7	nt	nt
C=CCN1/C(=C2/SC(=S)N(C)C2=O)Sc2ccccc21	nt	23	i	43	96*	19	64*	nt
O=C(N/N=C/c1ccc2c(c1)OCO2)c1ccc(COCC(F)(F)C(F)F)cc1	-8	-6	i	4	98*	5	-1	-2
CCCNC(=O)C1(C)CCCN(C(=O)C2(c3ccc(Cl)cc3)CCCC2)C1 (centres undefined)	3	nt	nt	nt	nt	nt	nt	nt
Cc1ccccc1NC(=O)NNC(=O)CCc1ccccc1	-5	0	i	-9	41*	36	-1	nt
CC(C)(C)C(=O)NC(=S)Nc1cc(C(=O)O)ccc1Cl	24	-4	i	-1	-4	-3	nt	nt
O=C(NC1=NCCS1)c1ccc([N+](=O)[O-])cc1Cl	-6	-3	i	12	4	24	nt	nt
O=C(CSC1=NCCS1)NC1CCCCC1	-139	8	i	-12	49*	-7	52*	0
FC(F)(F)c1cnc(-c2cnc(-c3ccccn3)nc2)c(Cl)c1	10	-2	i	-16	3	36	nt	nt
CCCCCCCn1ccc(=N)cc1	-127	19	+	0.6*	74*	47	74*	-1
C[N+]1(C2CCC3CCCC2C3O)CCCCC1 (centres undefined)	-152	21	i	12	65*	-1	68*	4
CCN1C(=NCC2CC2)N[C@@H](c2cccc(C(F)(F)F)c2)C(C(=O)OC)=C1C	-126	8	i	2	56*	-36	67*	3
N#CCCNS(=O)(=O)c1ccc(C(=O)OCCCOC(=O)c2ccc(S(=O)(=O)NCCC#N)cc2)cc1	-72	1	i	-2	25	-1	nt	nt
C/C(=N\OCC(=O)N/N=C/c1ccc(C)cc1O)c1cccs1	6	-7	i	-7	51*	45	-3	1
CC[n+]1ccc(/C=C/c2c[nH]c3ccccc23)cc1	-78	2	?	?	48*	-25	64*	-8
SMILES	MLLE-PAM2 inh	APOBEC3G inh	PABP polyA inh	eIF4H FP inh	APOBEC3A inh	PHOSPHO1 block	APOBEC3A confirm	UDG ctr A3A
COc1cccc(CN(C)C(=O)Cc2ccc(OC)c(S(=O)(=O)N3CCOCC3)c2)c1	14	-9	nt	nt	-1	nt	nt	nt
CCN(CC)CCCNC(=O)C1CCN(c2ncnc3c2sc2cccc(F)c23)CC1	-10	-1	i	-1	48*	28	2	1
CCOc1ccc(C(=O)OCC(=O)N(Cc2ccccc2)Cc2ccccc2)cc1OC	14	-4	nt	nt	-2	nt	nt	nt
CC(=O)Nc1ccc(S(=O)(=O)NCc2ccc3[nH]c(C)cc3c2)cc1	33	-4	i	5	-6	18	nt	nt
Cc1ccoc1C(=O)NCc1occc1C(=O)O	19	10	i	74*	40	-15	28	nt
Cc1ccc(N2C(=O)SC(N(CC(=O)O)c3cccc(C)c3)C2=O)cc1 (centres undefined)	26	3	i	-1	-4	41	nt	nt
Cc1ccccc1C(=O)Nc1ccnn1C1CCN(C(=O)c2ccoc2)CC1	-3	-8	i	-3	-4	14	nt	nt
Cc1cc(NC(=O)CSCC(=O)Nc2ccc(C)c(C)c2)no1	8	-7	nt	nt	-3	nt	nt	nt
Cc1nc(S/C(=C\c2ccc(OCc3ccccc3Cl)cc2)C(=O)O)n[nH]1	-3	-7	i	20	-4	-9	nt	nt
COC(=O)c1cc(O)cc(OC)c1C(=O)c1c(O)cc(C)cc1O	6	-3	i	13	-2	13	nt	nt
O=c1[nH]c(N/N=C/c2cc3c(cc2[N+](=O)[O-])OCO3)nc2ccccc12	-112	16	i	4	44*	-98	71*	-4
C=CCOn1c(=O)c(-c2ccccc2)[n+]([O-])c2ccccc21	-14	1	i	5	1	14	nt	nt
CCn1c(C)[n+](CCOC(C)=O)c2cc(Cl)c(Cl)cc21	-128	22	+	0	63*	17	78*	-4
CC(C)CC1NC(=O)N(CC(=O)N2CCN(S(=O)(=O)c3ccccc3)CC2)C1=O (centres undefined)	-15	-2	i	-2	4	30	nt	nt
COc1ccc(NC(C)=[N+](C)CCNS(=O)(=O)c2ccc(Cl)cc2)cc1	-49	14	+	-16	46*	-23	29	nt
CC(=O)c1c(C)oc2ccc(NS(=O)(=O)c3ccc(C)cc3)cc12	0	-6	i	7	-4	37	nt	nt
CCN1C(=S)SC(=O)C1=C1C=C(C)OC(C)=C1	-3	-3	?	?	-6	5	nt	nt
Cc1cc(=O)[nH]c2c(C)cc(S(=O)(=O)Nc3ccc(O)cc3)cc12	-1	-5	i	1	-8	49	nt	nt
Cc1cccc2cc(=O)[nH]c(C)c12	-86	18	+	0	40*	-30	7	nt
COC(=O)C1C(O)=C(C=Nc2ccccc2)C(=O)CC1(C)C (centres undefined)	3	-11	i	-4	-5	30	nt	nt
Cn1c(Cc2ccccc2)nnc1SCCC(=O)Nc1ccccc1	-125	16	i	1	69*	-17	74*	-4
